IL-1B inflam inh = inhibitors of inflammasome signaling (IL-1 beta secretion) | hit rate 4.7% among 360,000 | THP-1 LPS/ATP IL-1B secretion, AlphaLISA, 16 h; active compounds read low | activity change, % at 57.5 µM; in the data active means activity change below about -50%; inconclusive means mostly about -30% to -49%
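THP-1 cells pretreated 1 hr with compounds (up to 57.5 uM final), then stimulated with LPS (250 ng/mL final) plus ATP (1.25 mM final); secreted IL-1B measured by AlphaLISA after 16 hr, decreased signal indicating inhibition.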
HT1080-NT tox = kills 2HG-producing HT-1080-NT fibrosarcoma cells. HT-1080-NT fibrosarcoma viability, CellTiter-Glo ATP luminescence, 48 h. Potency, µM (highest dose often 46.1 µM), for the others: at the highest dose activity, negative = less viability, actives largely listed as cytotoxic. hit rate 1.6% among 360,000;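 further: NT is the 2HG producing partner of a matched IDH1 knockdown line; potency means the concentration at half of the fitted maximal effect; 0% = DMSO-treated cells and -100% = media-only wells without cells; nearly all actives have a fitted effect of over 55% in size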
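A 48-hour cytotoxicity screen used HT-1080-NT cells plated 2 hours before compound delivery. ATP-based CellTiter-Glo luminescence measured viability, normalized to DMSO and no-cell controls.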
DT40 TDP1 no CPT = qHTS for Inhibitors of human tyrosyl-DNA phosphodiesterase 1 (TDP1): qHTS in cells in absence of CPT. DT40 Tdp1-/- hTDP1 cells, no CPT, ATP luminescence, 48 h. hit rate 15% among 420,000. AID 686978, 2013. Potency, µM (highest dose often 46.2 µM), for the others: at the highest dose activity change, negative = growth inhibition, hits mostly inhibitors; further: potency means the concentration at half of the fitted maximal effect; nearly all actives have a fitted effect of over 55% in size
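Camptothecin absent (DMSO only). Human TDP1-complemented DT40 knockout cells, 400 cells/well, 37 °C for minimum 48 hr; ATP measured via CellTiter-Glo, 30 min dark incubation, luminescence.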
TDP1 cell CPT = DT40-hTDP1 cell growth loss with CPT | AID 686979 | chicken DT40 Tdp1-/-;hTDP1 cells + 20 nM CPT, ATP luminescence, 48 h | hit rate 12% among 420,000 | Potency, µM (titrated, usually from 46.2 µM), for inactives: at the top dose activity change, negative = growth inhibition, actives largely listed as inhibitors; further: potency means the concentration at half of the fitted maximal effect; nearly all actives have a fitted effect of over 55% in size
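Chicken DT40 Tdp1-/- cells stably complemented with human TDP1 were seeded at 400 cells/well in medium containing 20 nM camptothecin, exposed to pin-transferred compounds, and grown at 37 °C for at least 48 hr. Viability was read as ATP luminescence.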
HT1080 IDH1KD tx = toxicity to HT-1080 IDH1 knockdown cells (counter line); HT-1080 IDH1 knockdown viability, ATP luminescence, 48 h; Potency, µM (titrated, usually from 46.1 µM), for inactives: at the top dose activity, negative = toxicity, usual class: cytotoxic; hit rate 2% among 360,000;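 further: potency means the concentration at half of the fitted maximal effect; 0% = DMSO wells and -100% = cell-free medium wells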
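After a 2 h attachment period, IDH1KD HT-1080 cells took pin-transferred compound for 48 h at 37 °C; ATP-based luminescence after 10 min room-temperature reagent incubation reported viability.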
* = called active by the depositor; ? = inconclusive; · = no result shown. Only some compounds are listed: those with a hit (about 19% of all), similar ones and a draw of the others. Unless noted, the call rests on the fitted dose curve; in most records, active means well fitted curve in the direction sought with a large enough effect; inconclusive means small, poorly fitted or top-dose-only effect, or another doubt; inactive means no such curve, though single readings can be large; an effect the other way counts as inactive or inconclusive. Unless noted, on the % scale 0 is the no-effect control and ±100 the full control effect.

SMILES	IL-1B inflam inh	HT1080-NT tox	DT40 TDP1 no CPT	TDP1 cell CPT	HT1080 IDH1KD tx
COCCN(CCOC)C(=O)c1sc2nc(-c3ccccc3)cn2c1C	12	0%	?	-5%	-4%
CCOC(=O)c1c(NC(=O)CSc2nc3cc(Cl)ccc3c(=O)n2Cc2ccco2)sc(C(=O)N(C)C)c1C	-58*	?	?	?	?
CCCCN(CCCC)S(=O)(=O)c1ccc(C(=O)Nc2nnc(COC)o2)cc1	30	?	16µM*	18µM*	12µM*
CC1(c2ccccc2)NC(=O)N(CC(=O)Nc2ccc(S(=O)(=O)NC3=NCCCCC3)cc2)C1=O (centres undefined)	-3	-4%	21%	-2%	-4%
Cc1ccc(-c2noc(-c3nnn(CC(=O)Nc4ccc(C)c(Cl)c4)c3N)n2)cc1	·	·	-14%	-28%	·
Cc1cc(Cl)nc(-n2nc(C)cc2C)n1	-6	13%	-16%	6%	9%
COc1cccc(/C=N/NC(=O)c2c(-c3ccccc3)noc2C)c1O	116	-24%	4.6µM*	4.1µM*	?
CC1CCCC(NC(=O)COC(=O)c2ccc3ncsc3c2)C1C (centres undefined)	11	18%	26%	-11%	-1%
Cc1nccn1-c1c([N+](=O)[O-])c(=O)n(C)c2ccccc12	-92*	-14%	-21%	8%	-21%
NC(=S)N/N=C/c1coc2c(ccc3ccccc32)c1=O	1	3%	-1%	-15%	6%
COc1cccc(OC)c1C(=O)N=c1sc2cc(S(C)(=O)=O)ccc2n1C	-5	3%	-18%	-10%	12%
O=C(Nc1ccc(S(=O)(=O)Nc2ccc(F)cc2)cc1)c1ccc(CN2CCOCC2)cc1	?	-26%	18µM*	?	?
O=C(c1nn2c(C(F)(F)F)cc(-c3ccccc3)nc2c1Cl)N1CCN2CCCC2C1 (centres undefined)	-64*	-12%	?	21µM*	-16%
CC(C)C[C@H]1CNC(=S)N1CC1CCCN1C[C@H](Cc1ccc(O)cc1)N1C[C@H](Cc2ccccc2)N(CC2CCCCC2)C1=S (some centres undefined)	-54*	?	5.8µM*	5.8µM*	-2%
Cc1cccc(NC(=O)c2oc3ccc(S(=O)(=O)N4CCC5(CC4)OCCO5)cc3c2C)c1C	·	·	18µM*	16µM*	·
COCCNC(=O)CNC(=O)c1nn(-c2ccc(OC)c(Cl)c2)c(=O)c2ccccc12	-22	-5%	-14%	?	5%
c1ccc(CN2CCN(c3nc(-c4ccccc4)nc4ccccc34)CC2)cc1	?	5%	?	?	5%
CC(OC(=O)/C=C/c1ccccc1)C(=O)Nc1cccc(C#N)c1 (centres undefined)	32	?	16µM*	16µM*	-23%
Cn1cccc1C(=O)C(=O)Nc1ccccc1C(F)(F)F	-14	?	-19%	-23%	30%
C/C(=N/O)c1ccccn1	19	3%	0%	8%	3%
COc1ccc2[nH]cc(CCNc3ncnc4ccc(-c5cccc(C#N)c5)cc34)c2c1	·	·	?	21µM*	·
CCOCCn1ccc2c(OCC(=O)Nc3ccc(OC(F)(F)F)cc3)cccc2c1=O	·	·	?	-26%	·
N/C(=N\c1nc2c(c(=O)[nH]1)CCC2)Nc1cccc(Cl)c1	-22	?	26µM*	21µM*	?
Cc1cc(C)cc(-n2c(SCC(N)=O)nc3c(oc4ccccc43)c2=O)c1	·	·	15µM*	?	·
O=C1N[C@@H](Cc2ccccc2)C(=O)N2CCCC12 (some centres undefined)	15	6%	-11%	-10%	11%
COc1ccc(Cl)cc1NS(=O)(=O)c1cccc(C(=O)NC2CC2)c1	-6	-4%	-29%	-10%	-4%
CNC(C)C#Cc1ccc2c(=O)c3cc(C)c(C)cc3oc2c1 (centres undefined)	?	-12%	29µM*	?	1%
OCc1ccc2c(c1)c(-c1ccc3c(c1)OCCO3)c(-c1ccccc1)n2-c1ccccc1	0	?	23µM*	18µM*	-18%
O=C(O)/C=C\C(=O)Nc1ccc(N2CCN(c3ccc(Cl)cc3)CC2)cc1	-25	-2%	-13%	29%	-1%
